Screen size: about 48,000 compounds; about 13,000 (27%) showed an effect of 50% or more. The list shows a part of the results.

The assay has as its system Wolbachia pipientis. Put plainly: Anti-Wolbachia Cell-Based Screen. It is filed as functional. As to conditions: 5 µM. Set-up: scale not given: in the data most compounds retested in dose-response had high values.
Consider `COCCCN(C)[C@@H]1c2ccccc2C2(CCNCC2)[C@H]1O`, for which the “Percent Effect” value was 9.06%.
Regarding `Cc1nccc(-c2cccc(NCC(=O)N3CCCCCCC3)c2)n1`, the “Percent Effect” value is reported as 4.13%.
The result for `CCn1c(C2CCN(C(=O)c3cc(C4CC4)on3)CC2)nn(C)c1=O` reads 94.75%.
The result for `CCn1nc2c(cc1=O)CN(CC(=O)Nc1cc(C(C)C)no1)CC2` reads -9.725%.
Turning to `O=C(Nc1ccccc1Cn1cncn1)C1CCN(C2CCCCC2)C1` (stereo not drawn), the “Percent Effect” value was -3.545%.
Consider `CN1CCN(S(=O)(=O)c2cncc(F)c2)c2ccccc2C1`, for which the “Percent Effect” value was -3.116%.
Turning to `Cc1nc(CNC(=O)Nc2ccc3c(ccn3CCN(C)C)c2)no1`, the “Percent Effect” value is listed as -28.14%.
On to `Cc1ccc2c(n1)N(CCN(C)C)CCN(C(=O)N1CCOCC1)C2`, for which the “Percent Effect” value is reported as -2.22%.
`CC(C)CNC(=O)c1cn(C(C)C)cc2c(=O)[nH]nc1-2`: the “Percent Effect” value is on record as 135.5%.
As to `CN1CCN(C[C@H]2OC[C@@H]3CCN(C(=O)c4cnccn4)C[C@@H]32)CC1.O=C(O)C(F)(F)F.O=C(O)C(F)(F)F`, the “Percent Effect” value worked out at -7.535%.
On to `O=C(Nc1cccnc1)C1CCCN(c2cc(-n3cccn3)ncn2)C1` (stereo not drawn), for which the “Percent Effect” value is recorded as -6.997%.
Turning to `CC1COCCN1Cc1noc(C(C)(C)C)n1` (stereo not drawn), the “Percent Effect” value is listed as 91.93%.
In the case of `COc1c(CNC2CCCN(c3ncccn3)C2)c(C(C)C)nn1C` (stereo not drawn), the “Percent Effect” value is 105%.
The value for `CC(C)(C)C(=O)Cn1nc(-c2ccccc2F)ccc1=O` was -0.9957%; that for `CN(C)S(=O)(=O)N1CCCC(c2cccc(Cc3ccc(Cl)cc3)n2)C1` (stereo not drawn) was 74.08%; that for `O=C(c1ccc(=O)[nH]c1)N1CCc2c(nc(-c3cccnc3)[nH]c2=O)C1` was 3.404%.
Turning to `Cc1nc(C)c(C(=O)N2CCc3nnc(C4CCCCN4C)n3CC2)s1` (stereo not drawn), the “Percent Effect” value was determined as 78.92%.
Regarding `CC(C1CCN(Cc2ccc(N(C)C)nc2)CC1)N1CCOCC1` (stereo not drawn), the “Percent Effect” value was 11.4%.
In the case of `Cc1nnsc1C(=O)NCC1CCN(c2ccccn2)CC1`, the “Percent Effect” value is 1.014%.
The value for `CO[C@H]1CN(Cc2nc3ccccc3n2C)CC[C@@]12CCCO2` was 137.2%; that for `CCc1nc(C)sc1C(=O)N1CCN(c2ncccc2C)CC1` was 34.17%.
The value for `CC(C)N1CCCC(CN(C)c2ccc(Cn3ccnc3)cn2)C1` (stereo not drawn) was -1.53%; that for `CCc1nccn1C1CCCN(C(=O)Cc2cn3ccccc3n2)C1` (stereo not drawn) was 11.58%; that for `O=C(N[C@@H]1CCN(c2nc3ccccc3o2)C[C@H]1O)c1cnccn1` was 6.046%.
`Cc1cccc(C(=O)NC(CN2CCCC2=O)c2ccccc2)n1` (stereo not drawn): the “Percent Effect” value is listed as -6.295%.
In the case of `Cc1ncsc1CNc1cc(N2CCCC2CO)ncn1` (stereo not drawn), the “Percent Effect” value stood at 92.3%.
The result for `CCN(CC)Cc1ccc(C(=O)N2CCCC2c2cnn(C)c2)o1` (stereo not drawn) reads 101.4%.
For the compound `Cc1nc2cc(O)nn2c(C)c1CCC(=O)NCCc1ccccc1`, the “Percent Effect” value amounted to 85.91%.
The result for `O=c1nc(SCc2ccc(Cl)cc2)c2c(n1CCO)CCC2` reads 7.751%; that for `N#CCSCC(=O)NCC1CCCCC1`, 102.7%.
Regarding `CC(C)C(=O)N1CC[C@@H]2CN(Cc3ccncc3)S(=O)(=O)[C@@H]2CC1`, the “Percent Effect” value is -1.309%.
Consider `Cc1cc(NC(=O)Nc2ccc3c(ccn3CCN(C)C)c2)n(C)n1`, for which the “Percent Effect” value worked out at 0.0592%.
Consider `COC1CN(C(=O)COC(C)=O)CCC(=O)N(C)c2ccccc21` (stereo not drawn), for which the “Percent Effect” value is recorded as 92.83%.
The value for `CC(Cc1cccs1)C(=O)NCc1cccc(N2CCCC2=O)c1` (stereo not drawn) was 1.255%; that for `COCc1nccc(C2CCCN(Cc3cccc(F)c3)C2)n1` (stereo not drawn) was -13.68%.
Consider `O=C(c1ccno1)N1C[C@@H](F)[C@@H](OCc2nc3ccccc3o2)C1`, for which the “Percent Effect” value is reported as 6.473%.
The result for `Cc1cnn(CC2CN(Cc3cccnc3)CCO2)c1` (stereo not drawn) reads 94.04%; that for `COc1cccc(C2CCN(c3ccc4cc[nH]c4n3)C2)c1OC` (stereo not drawn), -24.45%.
In the case of `Cc1ccc(C(=O)N2CCN(c3ncnc4nc(N)ccc34)CC2)cc1`, the “Percent Effect” value is recorded as -17.64%.
In the case of `Cc1ncncc1C(=O)N1C[C@H]2CC[C@@H]1CN(C(=O)c1ccncc1)C2`, the “Percent Effect” value is -6.558%.
On to `CCc1nccn1C1CCCN(C(=O)c2cncn2-c2ccccc2)C1` (stereo not drawn), for which the “Percent Effect” value is -5.728%.
Take `Cc1ccc(NC2CCN(C(=O)CCNc3ncccn3)CC2)nn1`: the “Percent Effect” value worked out at 111.7%.
Consider `CC(C)OCCS(=O)(=O)N1CCCC1c1cccc(N(C)C)c1` (stereo not drawn), for which the “Percent Effect” value is 4.069%.
The value for `COc1ccc(CN(Cc2nc(C)no2)C2CCCCC2)cc1OC` was 113.8%; that for `CCCNC(=O)CCC(=O)N1CCC(c2n[nH]c(C3CC3)n2)CC1` was -17.72%.
Regarding `CC(C)c1nc(C2CCCN(c3ncccn3)C2)no1` (stereo not drawn), the “Percent Effect” value was 10.51%.
Take `CN(CCCc1nccn1C)C(=O)C1CCN(C(=O)C2CCCC2)CC1`: the “Percent Effect” value was -7.854%.
On to `Cc1nc(N)nc(N2CCOc3ccc(CO)cc3C2)c1C`, for which the “Percent Effect” value is on record as -10.79%.
The result for `CNC(=O)c1nc(CN2CCOC(Cc3ccc(F)cc3)C2)no1` (stereo not drawn) reads -1.093%; that for `Nc1cc2c(nn1)CCN(C(=O)CCc1ccc3c(c1)OCO3)C2`, -16.52%.
For `CC(C)CC(C)(CNC(=O)c1cnccn1)NC(=O)c1cnccn1` (stereo not drawn), the “Percent Effect” value is 15.43%.
On to `CC(=O)N1CCN(c2cc(CCNC(=O)C(C)C)nc(C3CC3)n2)CC1`, for which the “Percent Effect” value turned out to be 74.84%.
For `O=C(CC1CC1)N1CCO[C@H]2[C@H](OCCCn3cccn3)CC[C@@H]21.O=C(O)C(F)(F)F`, the “Percent Effect” value is given as 104.8%.
Turning to `N#Cc1cccc(S(=O)(=O)N2CCCCC2CCN2CCCC2=O)c1` (stereo not drawn), the “Percent Effect” value was 2.931%.
`CCCN(CC(=O)N(C)C)C(=O)c1ccc(-c2nc(C)cs2)cc1`: the “Percent Effect” value was 106.6%.
`COCCOC[C@]1(CNCc2cccc(OC)c2)C[C@@H](O)[C@@H](O)C1.Cl`: the “Percent Effect” value was 2.999%.
Consider `Cc1nc(CN2CCOC(Cn3cccn3)C2)nc2ccccc12` (stereo not drawn), for which the “Percent Effect” value stood at 103.8%.
Regarding `Cc1csc(C(=O)NCCN2CCC(c3cccs3)CC2)c1`, the “Percent Effect” value is reported as 131.4%.
The value for `C=C(C)Cn1ccc2cc(OC)c(F)cc2c1=O` was -16.88%.
In the case of `COCc1c(Br)cccc1NC(=O)N(C)CCO`, the “Percent Effect” value worked out at -0.915%.
The value for `O=C(c1c[nH]cn1)N1CCCn2c(nnc2Cn2cccc2)C1` was 4.942%; that for `Cc1ncsc1CN1C[C@@H](OCC2CC2)[C@H]2OCCC[C@H]21` was -10.25%.
Consider `O=C(O)C(F)(F)F.O=C(c1ccncc1)N1CC[C@H]2[C@H]1CCN2S(=O)(=O)C1CC1`, for which the “Percent Effect” value is recorded as -0.5443%.
For `CN(CCCn1cnc2c(N)ncnc21)Cc1ccccc1`, the “Percent Effect” value is given as 86.6%.
As to `CC(c1ccc(F)cc1)n1ccnc1-c1cc2n(n1)CCCNC2` (stereo not drawn), the “Percent Effect” value is -9.513%.
The result for `CC(Cn1cccn1)NC(=O)NCc1ccc(S(N)(=O)=O)cc1` (stereo not drawn) reads 4.625%.
`NC(=O)C1CN(Cc2c(O)ccc3oc4c(c23)CCCC4)CCO1` (stereo not drawn): the “Percent Effect” value was -16.77%.
Consider `CN(Cc1cn[nH]c1-c1ccc(F)cc1)C(=O)CCC1CC1`, for which the “Percent Effect” value worked out at -8.61%.
`O=C(CCn1cncn1)NCC1CCCC1`: the “Percent Effect” value is on record as 2.005%.
Consider `Cc1cc(C2CCCN2C(=O)COc2ccc(CC#N)cc2)on1` (stereo not drawn), for which the “Percent Effect” value is -5.28%.
As for `CC(C)CCNC(=O)CCc1ccnc2ccccc12`, the “Percent Effect” value was -1.133%.
Regarding `COc1ccc2nc(C)c(C(=O)NCCN3CCS(=O)(=O)CC3)cc2c1`, the “Percent Effect” value is recorded as 7.609%.
Regarding `c1cc2c(cc1-c1noc3c1CN(C1CCSCC1)CC3)OCO2`, the “Percent Effect” value is reported as -0.3794%.
The result for `CC(C)c1noc(CCC(=O)N2CCN(C)CC2c2ccccc2)n1` (stereo not drawn) reads 2.762%.
On to `CC(C(=O)NCCCN1CCCCCC1=O)n1cncn1` (stereo not drawn), for which the “Percent Effect” value is reported as -4.192%.
The result for `CN1CCOC(CNCc2coc(-c3cccc(F)c3)n2)C1` (stereo not drawn) reads 69.38%; that for `CC(NC(=O)NCCCN1CCCC1=O)c1ccc(Cl)s1` (stereo not drawn), 5.893%.
Take `Cn1ncc2ccc(C3CCCN(Cc4ccsc4)C3)nc21` (stereo not drawn): the “Percent Effect” value is given as 178.8%.
`CCNC(=O)NC1CN(CC(=O)NCc2ccccc2C)C[C@@H]1OC` (stereo partly drawn): the “Percent Effect” value was -0.1158%.
For the compound `CCC(=O)N1CCc2[nH]cnc2C12CCN(C(=O)CCS(C)(=O)=O)CC2`, the “Percent Effect” value stood at -8.696%.
`CC(C)c1cc(C(=O)N2CCN(Cc3ccsc3)CC2)n[nH]1`: the “Percent Effect” value was 8.435%.
For `CC(NC(=O)N1CCN(CCc2ccccc2)CC1)c1nncn1C` (stereo not drawn), the “Percent Effect” value was -0.7448%.
On to `COc1ccccc1CNC(=O)Cn1ncc2c1c(C)nn2C`, for which the “Percent Effect” value is 14.16%.
As to `COCC(=O)N1CCN(C)CC(Cc2cc(N(C)C)ncn2)C1` (stereo not drawn), the “Percent Effect” value turned out to be 95.35%.
With `Cn1cc(C(=O)NC2CCN(Cc3ccn(C)c(=O)c3)CC2)cn1`, the “Percent Effect” value is -2.603%.
As for `O=C(C1CCOCC1)N1C[C@H]2CCC[C@@]2(COCc2ccccn2)C1`, the “Percent Effect” value worked out at 98.54%.
The value for `Cc1c(NCc2ccccc2C#N)cccc1S(=O)(=O)NC1CC1` was 7.829%; that for `Cc1ccc(N2CC[C@H](OCC3CC3)[C@@H]2Cc2cnn(C)c2)nn1` was 1.399%.
Regarding `CCc1nc(NCCCn2cccn2)c2c(n1)c(C)nn2C`, the “Percent Effect” value was 10.76%.
As to `COc1ccccc1C1(CNc2nnc(C)c(C)c2C#N)CCOCC1`, the “Percent Effect” value is 0.2404%.
As to `O=C(N1CCCC1)N1CCO[C@H]2[C@@H](OCc3cccnc3)CC[C@@H]21.O=C(O)C(F)(F)F`, the “Percent Effect” value is listed as -4.224%.
Consider `Cc1ccccc1N1CC2(CCN(c3nncs3)C2)CC1=O` (stereo not drawn), for which the “Percent Effect” value worked out at 115.5%.
The value for `CCc1[nH]n(C)c(=N)c1-c1ccc2c(c1)OCO2` was -3.293%.
`O=C1NCc2ccccc2CC12CCN(Cc1ccccc1Cl)CC2`: the “Percent Effect” value came out at 119.1%.
`CC(c1cccc(S(N)(=O)=O)c1)N(C)CCOC(C)(C)C` (stereo not drawn): the “Percent Effect” value is reported as 105.4%.
Regarding `CNS(=O)(=O)c1cccc(CNC(=O)CCc2ccsc2)c1`, the “Percent Effect” value worked out at 10.65%.
As to `CCc1c(C)nc2ccccc2c1N1CCC(NC(C)=O)CC1`, the “Percent Effect” value stood at 12.09%.
Regarding `Cc1cccc(-c2noc([C@@H]3C[C@@H](O)CN3C3CCOCC3)n2)c1`, the “Percent Effect” value is -7.928%.
The result for `CCN(CCC(=O)OC)C(=O)c1cccc(Cn2nc(C)cc2C)c1` reads 2.618%.
Consider `CCS(=O)(=O)c1ccc2c(c1)OCCO2`, for which the “Percent Effect” value is listed as -1.362%.
Regarding `O=C(O)C(F)(F)F.c1coc(CN2CCO[C@H]3[C@@H](OCC4CC4)CC[C@@H]32)c1`, the “Percent Effect” value was 73.75%.
Regarding `CC(=O)NC1(C(=O)N2CCCN(c3cccnn3)CC2)CCCCC1`, the “Percent Effect” value was 1.939%.
The value for `Cl.Cl.c1cnc(NCc2cncc3c2CCN(Cc2ccsc2)C3)nc1` was 10.62%; that for `Cc1ncc2c(n1)CN(Cc1nnc(-c3occc3C)o1)CC2` was 2.201%; that for `Cc1csc(CN(C)CCCOc2cccc(C#N)c2)n1` was 1.685%.
Turning to `O=S(=O)(CCNCc1cccc2c1OCCO2)N1CCOCC1`, the “Percent Effect” value is on record as -15.52%.
Regarding `COc1ccc(CC(=O)NCCCc2nnc3nc(C)cc(C)n23)cc1`, the “Percent Effect” value was 140.8%.
For `CN(Cc1nccn1C)c1ccc(-c2nccn2C)nn1`, the “Percent Effect” value was -5.677%.

Values taken from ChEMBL document CHEMBL3988442, “University of Dundee, Small-Polar-MMV Screening Library” (2021).
